KB-V1 MDR tox: KB-V1 MDR subline cytotoxicity; KB-V1 MDR cells viability, CellTiter-Glo, 72 h; Potency, µM (series often up to 46.1 µM), most hits filed as cytotoxic; 3.4% of 400,000 active; further: potency means the concentration at half of the fitted maximal effect; nearly all actives have a fitted effect of over 60% in size
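Potencies derive from concentration-effect curves fitted to normalized luminescence (CellTiter-Glo) of KB-V1 cells treated for 72 h at 37 degrees C in phenol-red-free DMEM containing 10% FBS.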
Giardia killer: kills Giardia lamblia; Giardia lamblia trophozoite viability; activity change, % at 7.66 µM, hits read low; AID 540267; 0.15% of 340,000 active; in the data active means activity change below about -80%; inconclusive means between about -30% and that limit;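 further: parasites exposed to compound for two days anaerobically before the ATP read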
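Media and compound were dispensed first, then trophozoites at 100 cells/well; plates sat 48 hrs at 37 deg C without oxygen before ATP luminescence reagent was added and read after 15-30 min at room temperature.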
PI4K2A inh: PI4K2A (human) kinase inhibition | purified PI4K2A, ADP-Glo luminescence, 1 h; stronger effect = lower value | Q9BTU6 | 0.13% of 420,000 active | AID 1346378 | activity change, negative = inhibition, % at 76.9 µM; in the data active means activity change below about -50%; inconclusive means mostly about -30% to -49%;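 further: -100% = wells without enzyme as full effect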
Target sequence (Q9BTU6 whole entry, looked up): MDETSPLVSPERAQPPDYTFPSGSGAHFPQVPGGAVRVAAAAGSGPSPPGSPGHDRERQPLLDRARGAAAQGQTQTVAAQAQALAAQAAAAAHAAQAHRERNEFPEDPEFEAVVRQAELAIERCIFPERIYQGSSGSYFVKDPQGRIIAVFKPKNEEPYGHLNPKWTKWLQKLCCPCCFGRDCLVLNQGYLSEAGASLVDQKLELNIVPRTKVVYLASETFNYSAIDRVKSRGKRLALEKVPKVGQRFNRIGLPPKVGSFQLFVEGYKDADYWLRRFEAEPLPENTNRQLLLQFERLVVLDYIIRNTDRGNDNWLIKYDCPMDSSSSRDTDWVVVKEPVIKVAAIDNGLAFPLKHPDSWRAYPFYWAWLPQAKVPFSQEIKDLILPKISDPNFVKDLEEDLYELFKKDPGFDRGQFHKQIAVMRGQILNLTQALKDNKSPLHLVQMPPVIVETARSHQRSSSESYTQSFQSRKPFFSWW
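In this quantitative HTS, ADP production by PI4K2A was quantified luminescently after 1 h at ambient temperature; 100 microM adenosine served as plate-quality control.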
A549 tox: counter-screen for Nrf2 inhibitors: cytotoxicity in A549 cells; 0.16% of 390,000 active; A549 ARE-Fluc cells, CellTiter-Fluor viability, 18-24 h; Potency, µM (series often up to 46 µM), without a hit: at the top dose activity change, negative = cytotoxicity, actives largely listed as inhibitors; further: potency means the concentration at half of the fitted maximal effect
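Cytotoxicity counterscreen: CellTiter-Fluor fluorescence was measured in A549 ARE_Fluc cells after 18-24 h of compound exposure in a concentration series. The subsequent BugLite luminescent read reports ARE-luciferase activity.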
KB-3-1 cytotox: kills parental KB-3-1 adenocarcinoma cells. AID 1347075. Potency, µM (highest dose often 46.1 µM), actives largely listed as cytotoxic. KB-3-1 viability, CellTiter-Glo ATP luminescence, 72 h. 1.4% of 400,000 active; further: potency means the concentration at half of the fitted maximal effect; nearly all actives have a fitted effect of over 60% in size
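Screening of KB-3-1 cells (DMEM, 10% FBS, phenol-red free) ran from lowest to highest compound concentration; after 72 h at 37 °C viability was read luminescently and curves fitted.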
Nrf2 inh: blocks Nrf2 signaling; A549 ARE-Fluc reporter, luciferase luminescence, 18-24 h; 2.1% of 360,000 active; Potency, µM (highest dose often 46 µM), without a hit: top-dose activity change, negative = inhibition, usual class: inhibitors; further: potency means the concentration at half of the fitted maximal effect; nearly all actives have a fitted effect of over 60% in size
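In this cell-based qHTS, ARE-driven firefly luciferase in A549 cells reports Nrf2 activity; the luminescent signal after BugLite lysis is the measured value, with a prior CellTiter-Fluor read for cell health.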
Active calls of the source: *; i = inactive; ? = inconclusive; . = not tested or not shown. Most compounds without a hit are left out; they make up all but 5.7% or so of the library. Unless noted, the call rests on the fitted dose curve; in most records, active means well fitted curve in the direction sought with a large enough effect; inconclusive means small, poorly fitted or top-dose-only effect, or another doubt; inactive means no such curve, though single readings can be large; an effect the other way counts as inactive or inconclusive. Unless noted, on the % scale 0 is the no-effect control and ±100 the full control effect.

SMILES | KB-V1 MDR tox | Giardia killer | PI4K2A inh | A549 tox | KB-3-1 cytotox | Nrf2 inh
O=C(OCC#CCSc1nnc(-c2cccc3ccccc23)o1)c1ccc(SC(F)(F)F)cc1 | . | . | 2.5 | 2.1% | . | -9.5%
Cc1ccc(NC(=O)Cc2cc(C(=O)O)c3ccccc3n2)c(C)c1 | ? | -9.5 | -3.4 | ? | i | 5.8µM*
COc1ccc(NC(=O)/C(=C\c2cc(OC)c(OC)cc2[N+](=O)[O-])NC(=O)c2ccccc2)cc1 | i | 21.3 | -12.9 | -1.8% | i | 18.0%
COC(=O)c1ccc(-c2ccc([C@H]3[C@H]4C=CC[C@@H](C)[C@@H]4C(=O)N3Cc3ccccc3)c(F)c2)cc1 | i | -9.0 | -0.4 | -10.6% | i | 23.1µM*
COc1cc(-c2nnc(SCC(=O)c3cc(C)n(CC4CCCO4)c3C)o2)cc(OC)c1OC (configuration not stated) | 18.4µM* | 6.5 | -14.0 | 10.3% | i | -18.1%
Nc1ccc(-c2cnc[nH]2)cc1[N+](=O)[O-] | i | -4.7 | -50.6* | -20.4% | i | -9.6%
Cc1c(-c2ccc(Br)cc2)nc2ccccn12 | 20.6µM* | -11.0 | -15.5 | 5.8% | i | ?
Cc1nc(N=C(N)N)nc2ccccc12 | ? | 8.7 | -6.3 | -2.4% | 8.2µM* | 2.2%
CCN(c1ccccc1)S(=O)(=O)c1ccc(NC(=O)c2nc(S(C)(=O)=O)ncc2Cl)cc1 | ? | 6.5 | -9.1 | ? | 5.17µM* | 20.6µM*
c1ccc(N=c2nc(-c3ccccc3)n(-c3ccccc3)s2)cc1 | 16.4µM* | 8.9 | . | -16.3% | ? | ?
COc1ccccc1CN1C(=O)CN(C2CCCC2)C(=O)C1c1ccc(F)cc1 (configuration not stated) | 3.66µM* | -9.2 | 3.5 | ? | i | ?
CN(Cc1ccccc1Cl)C(=O)CN1C(=O)C2(OCCCO2)c2ccccc21 | . | . | 0.7 | . | . | .
COc1ccc(Cn2ccc3ccc(-c4ccc5ccn(Cc6ccc(C#N)cc6)c5c4)cc32)cc1 | . | . | 5.9 | . | . | .
C[C@@H]1CCN(C2CC2)S(=O)(=O)c2ccc(N3CCC[C@H]3C)cc2O1 | . | . | 3.5 | . | . | .
CNc1ccccc(C(=O)/C=C/c2ccccc2OC)c1=O | 14.6µM* | -1.5 | -1.7 | ? | ? | ?
CCc1cc(=S)n2c([nH]c3ccccc32)c1C#N | 5.8µM* | 4.3 | -1.8 | -27.6% | ? | ?
COc1cccc(-c2nc(C(=O)NCC3CCCO3)cc3c2[nH]c2ccccc23)c1 (configuration not stated) | ? | -13.7 | 1.9 | -15.7% | ? | 20.6µM*
COc1cc(CC(=O)Nc2nc(C)cs2)cc(OC)c1OC | i | -2.1 | 0.7 | -1.9% | i | ?
CCC(C)NC(=O)COC(=O)c1csc2c1CCCC2 (configuration not stated) | i | -0.5 | -6.2 | -17.1% | 23.1µM* | -22.1%
CCc1cc(C(=O)Nc2cc(S(=O)(=O)N3CCCCC3)ccc2N2CCN(C)CC2)sc1C | i | . | -4.1 | . | 23.1µM* | .
COc1ccc(OC)c(S(=O)(=O)N(CCc2ccc(OC)c(OC)c2)Cc2cccs2)c1 | . | . | 10.8 | . | . | .
Cc1nn(CCCC(=O)NCc2ccc(Cl)cc2)c(C)c1[N+](=O)[O-] | 23.1µM* | -3.8 | 1.3 | 0.5% | i | -21.7%
CN(C(=O)[C@@H]1CC=C[C@@H]2CCN(C3CCCCC3)C(=O)[C@@H]21)c1ccccc1 | . | . | -0.5 | . | . | .
O=C(Nc1ccc(S(=O)(=O)NCCc2ccccc2)cc1)c1ccc(Br)o1 | 10.3µM* | -7.3 | -0.6 | -15.3% | i | ?
O=C1c2ccccc2C(=O)N1CCCc1c[nH]c2ccc(Cl)cc12 | 20.6µM* | -10.7 | 4.2 | 0.0% | ? | -15.3%
SMILES | KB-V1 MDR tox | Giardia killer | PI4K2A inh | A549 tox | KB-3-1 cytotox | Nrf2 inh
CCN(CC)CCOC(=O)/C=C/c1ccccc1 | i | -10.7 | -2.2 | 10.8% | i | 4.3%
CCC(C(=O)NCc1ccco1)N(C(=O)CNS(=O)(=O)c1ccccc1)c1ccc(OC)cc1 (configuration not stated) | 23.1µM* | -2.0 | -8.6 | -7.2% | i | 10.5%
O=C(c1c(F)cccc1F)N1CCC(Oc2cccnc2)CC1 | . | . | -2.4 | . | . | .
CNC(=O)COC(=O)/C=C/c1cn(-c2ccccc2)nc1-c1ccc2c(c1)OCCO2 | i | 1.2 | -3.0 | 3.1% | i | -4.3%
Cc1ccc2nc(N=C(N)N)nc(C)c2c1 | i | 7.0 | -16.1 | -14.2% | i | ?
CCOc1ccc(NC(=S)NC23CC4CC(CC(C4)C2)C3)cc1 | i | -0.2 | -2.7 | 0.1% | i | 7.8%
O=C(CNC(=O)c1ccc2n[nH]nc2c1)OC(C(=O)Nc1cc(C(F)(F)F)ccc1Cl)c1ccccc1 (configuration not stated) | . | . | . | 3.2% | . | -19.5%
COc1cc(/C=C/C(=O)OCC(=O)NCc2ccco2)ccc1O | ? | -6.8 | 6.2 | 0.5% | 23.1µM* | 1.9%
CCOC(=O)N1CCN(C(=O)C[C@@H]2C(=O)N3CCCC4=C3[C@@]2(C(=O)OCC)CCC4)CC1 | . | . | -3.9 | . | . | .
CC[C@H](C)[C@@H]1NC(=O)[C@@H](CC(C)C)NC(=O)[C@H](C(C)C)NC(=O)[C@H]2CSSC[C@H](NC1=O)C(=O)N2 | i | . | -0.7 | . | 1.16µM* | .
CCN(C(=O)CSc1ncnc2sc(C)c(C)c12)C1CCS(=O)(=O)C1 (configuration not stated) | ? | 15.4 | 5.2 | -0.7% | i | 13µM*
Cc1nnc(-c2cccc(Br)c2)c2cn(-c3cccc(Br)c3)nc12 | 9.2µM* | -12.1 | -4.8 | -2.7% | ? | -16.0%
CCc1nc(N2CCN(C(=O)c3ccco3)CC2)c(C#N)c2c1COC(C)(C)C2 | ? | -13.6 | -4.9 | -9.7% | i | 14.6µM*
CCOc1ccc(CCNC(=O)c2nn(C)c3c2CSc2ccccc2-3)cc1 | . | . | 6.5 | 3.2% | . | -0.9%
Nc1c(-c2ccccc2)c(CSc2nc3ccccc3[nH]2)nn1-c1cccc(Cl)c1 | ? | 6.6 | 0.9 | -18.5% | 23.1µM* | 23.1µM*
COc1cc(C=Nn2c(-c3ccccc3F)n[nH]c2=S)ccc1OCc1ccccc1 | . | . | 43.9 | . | . | .
COc1cccc(NS(=O)(=O)c2cc(-c3cnc(C4CC4)o3)ccc2C)c1 | 7.31µM* | . | -1.1 | ? | 4.11µM* | .
COc1ccc(C=Nn2c(-c3ccc(F)cc3)n[nH]c2=S)cc1OCc1ccccc1 | . | . | 18.5 | . | . | .
CCn1c(SCC(=O)NCc2ccco2)nnc1-c1cccc(N(C)C)c1 | i | . | . | . | i | .
Oc1cccc(-c2nc3ccccc3s2)c1 | i | -25.1 | ? | 21.1% | i | .

Screening results: PubChem, National Center for Advancing Translational Sciences (NCATS)
